Screens: PubChem, Broad Institute
This is a sample that favours compounds with a hit; in the whole collection about 1.4% have one here.
RAD52 anneal inh: RAD52 DNA annealing inhibitors, primary screen, biochemical, FRET, single point, set 2. inhibition, % at 18.7 µM. recombinant RAD52 DNA annealing, FRET fluorescence. AID 651710, 2012. DNA repair protein RAD52 homolog (Homo sapiens), P43351. actives 0.46% (n = 360,000);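 active = every replicate showing at least 50% inhibition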
ERAP1 inh: human ERAP1 aminopeptidase inhibitors, primary screen, biochemical, single point, plate reader; Endoplasmic reticulum aminopeptidase 1 (Homo sapiens), Q9NZ08; AID 652197, 2013; actives 0.15% (n = 340,000); recombinant ERAP1, Leu-AMC fluorescence, 60 min; inhibition, % at 10.7 µM;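 active = mean replicate inhibition of at least 30%, or all replicates individually reaching that 30% level; inactive = mean below 30% and not every replicate reaching it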;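 note: 0% = neutral control wells and 100% = L-leucinethiol positive control wells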
PGC1a acetyl inh: inhibitors of PGC1a acetylation signal, primary screen, cell-based, U2OS, AlphaScreen, inhibitor mode; AlphaScreen anti-acetyl-lysine; with virally co-expressed GCN5 acetyltransferase; inhibition, % at 15.6 µM; actives 0.17% (n = 350,000); AID 651687, 2012;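 active = every replicate shows inhibition of at least 40%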;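 note: 0% = neutral control wells and 100% = positive control wells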
MLL AF4-AF9 inh: inhibitors of AF4 peptide binding to AF9, primary screen, biochemical, AlphaScreen, biotin-AF4 peptide, FLAG-AF9, single point; actives 0.47% (n = 350,000); inhibition, % at 10 µM;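 active = every replicate reaching a set inhibition limit, whatever the replicate mean, cut at about 25% in these data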;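 note: 0% = plate neutral control median and 100% = total signal loss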
RAD54 inh: inhibitors of human RAD54 branch migration, primary screen, biochemical, fluorescence, single point. AID 602329, 2012. DNA repair and recombination protein RAD54-like (Homo sapiens), Q92698. RAD54 Holliday junction branch migration, FAM/BHQ fluorescence. inhibition, % at 10.4 µM. actives 0.14% (n = 360,000);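 active = mean normalized replicate activity at least 40 and at least half of replicates scoring 40 or more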;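 note: 0% = median of neutral control wells and 100% = median of positive control wells; inhibitors cause a drop in the FAM fluorescence signal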
INS-1E GSIS act: GLuc luminescence reporter in INS-1E cells, primary screen for activators of glucose-dependent secretion of insulin | INS-1E GLuc reporter insulin secretion, 2-3 h | activation, % at 16.6 µM | actives 0.61% (n = 370,000) | AID 743287, 2014;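 active = lowest replicate activation of at least 40%, so every replicate reaches that level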;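 note: 0% = median of neutral control wells and 100% = median of IBMX positive control wells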
* = called active by the depositor; / = no result given.

SMILES | RAD52 anneal inh | ERAP1 inh | PGC1a acetyl inh | MLL AF4-AF9 inh | RAD54 inh | INS-1E GSIS act
COC(=O)[C@H]1[C@H](CO)[C@H]2Cn3c(ccc(/C=C/c4ccccc4)c3=O)[C@@H]1N2C(=O)C1CC1 | 16 | 0 | / | -9 | 1 | 11
CC[C@@H](CO)NC(=O)[C@@H]1C=C2c3cccc4c3c(cn4C)C[C@H]2N(C)C1 | -280 | 3 | -2 | 12 | 64* | 6
c1cc(-c2ccc(C3[C@H]4CNC[C@@H]3N4CC3CC3)cc2)ccn1 (stereo partly specified) | 14 | -2 | -2 | 38* | / | 15
CC=Cc1ccc2n(c1=O)C[C@H]1[C@H](CO)[C@@H](C(=O)OC)[C@@H]2N1CC1CCOCC1 (mixture of isomers) | -8 | 2 | / | 0 | -2 | 10
[O-]c1ccccc1-[n+]1c(-c2ccccc2)cc(-c2ccccc2)cc1-c1ccccc1 | 61* | / | / | 23 | -1 | -49
COc1ccc(Oc2cc(NC(=O)c3nn(C)cc3[N+](=O)[O-])cc([N+](=O)[O-])c2)cc1 | -9 | 0 | 78* | 9 | -13 | 4
COc1ccc(NC(=O)c2cn(CCC#N)nc2-c2cccc([N+](=O)[O-])c2)cc1 | -9 | -4 | / | 3 | / | 3
COc1ccc(/C=C2\C(=O)NC(=S)N(C)C2=O)cc1C | -45 | 34* | 11 | 1 | / | 2
CC12CCC(O)CC1CCC1C2CCC2(C)C(C3=CC(=O)OC3)CCC12O (stereo unspecified) | -17 | 1 | 80* | 1 | / | 2
CC1=CC(=O)OC2CC3OC4C[C@@H](C)C5OC6CC7O[C@]8(C)C/C=C\C9OC%10CC%11OC(CC(C)C%12OCCO%12)CC(O)[C@]%11(C)OC%10CC9OC8C[C@]7(C)O[C@]6(C)CCC5OC4C[C@]3(C)OC12 (stereo partly specified) | / | / | -4 | / | -11 | /
Cc1cccc(S(=O)(=O)N2[C@@H]3Cn4c(ccc(-c5ccncc5)c4=O)[C@H]2[C@@H](C(=O)O)[C@@H]3CO)c1 | -26 | 13 | / | -3 | 1 | 5
CCOC(=O)[C@@H]1[C@@H]2NC(=S)N(C)[C@@]1(COCc1ccc(OC)cc1)Oc1ccccc12 | 22 | 4 | 0 | 6 | -4 | /
COc1ccc2[nH]c(C)c(CCNCc3cn(C)c4ccccc34)c2c1 | 34 | -2 | -1 | 51* | / | -27
O=C1CNC[C@@H]2[C@H](c3ccc(Br)cc3)[C@@H](CO)N12 | 8 | -1 | 0 | -4 | / | 7
Oc1ccccc1-[n+]1c(-c2ccccc2)cc(-c2ccccc2)cc1-c1ccccc1 | 6 | 0 | 2 | 23 | -5 | -60
Cc1nc2c(=O)n(C)c(=O)nc-2n(C)n1 | / | / | 78* | / | / | /
CCOC(=O)N1CCC(NC(=O)CCc2nc(C3=CCN(C)CC3)no2)CC1 | -5 | -4 | / | 33* | -13 | 1
CCOC(=O)c1c(/N=C/c2c(O)n(-c3ccccc3F)c(=S)[nH]c2=O)sc2c1CCCC2 | / | / | 3 | / | -23 | /
O=c1[nH]c(=O)n(Cc2ccco2)c(O)c1C=NC1CCN(Cc2ccccc2)CC1 | -11 | 0 | 9 | 48* | 5 | -24
CN(C)c1ccccc1 | 6 | 4 | 1 | -3 | -6 | 13
COc1nc(NC(C)C)nc(NC(C)C)n1 | / | / | / | / | 9 | 69*
COc1cc2c(cc1OC)C(C1c3cc4c(cc3CCN1C)OCO4)OC2=O (stereo unspecified) | -2 | 0 | / | -2 | 1 | 9
COC(=O)[C@H]1[C@H](CO)[C@H]2Cn3c(ccc(-c4ccc(F)cc4)c3=O)[C@@H]1N2Cc1ccccc1 | -3 | 5 | / | 1 | 1 | -11
C[C@H]1[C@@H](OS(=O)(=O)O)C[C@@H]2C[C@H]([C@@H](O)c3cc(=O)[nH]c(=O)[nH]3)NC3=NC[C@H]1N32 | / | / | 94* | / | -9 | /
Cc1[nH]c2ccccc2c1CCNCc1ccco1 | -2 | 1 | 9 | 8 | -5 | -19
